Rows were chosen to be rich in hits. Some 2.4% of all compounds tested hit in one or more screens of this group.
D2 antag: antagonizes the human D2 dopamine receptor. P14416. HEK293 TREx D2 cells, calcium flux, dopamine EC80. inhibition, % at 10 µM. actives 2% (n = 340,000); in the data active = inhibition above about 30%; inactive = below that, where a call was filed; also: 0% is about no effect
Target sequence (P14416 whole entry, looked up): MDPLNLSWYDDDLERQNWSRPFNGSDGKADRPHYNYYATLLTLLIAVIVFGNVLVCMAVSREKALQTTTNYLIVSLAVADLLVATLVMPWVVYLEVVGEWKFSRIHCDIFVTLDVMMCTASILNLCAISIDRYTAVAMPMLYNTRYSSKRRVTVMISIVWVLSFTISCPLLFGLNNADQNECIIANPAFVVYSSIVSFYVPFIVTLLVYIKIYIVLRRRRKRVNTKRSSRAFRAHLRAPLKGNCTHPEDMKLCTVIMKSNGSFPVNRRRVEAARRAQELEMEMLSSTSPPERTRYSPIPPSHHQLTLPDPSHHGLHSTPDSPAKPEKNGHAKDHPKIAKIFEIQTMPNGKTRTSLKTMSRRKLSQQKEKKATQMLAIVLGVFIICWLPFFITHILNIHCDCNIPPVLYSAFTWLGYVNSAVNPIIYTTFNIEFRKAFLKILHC
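Tetracycline-induced HEK293 T-REx cells expressing D2 force-coupled to calcium signalling were dye-loaded, exposed to compound for 180 s, then challenged with an EC80 of dopamine; calcium flux was followed kinetically for a further 180 s.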
D2 ag-1: activates the human D2 dopamine receptor; P14416; HEK293 T-REx D2 cells, calcium flux agonist mode; activation, % at 2 µM; actives 0.53% (n = 340,000); AID 485358;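 active = activation over 3 SD above normal in the single-dose calcium agonist read, cut at about 30% in these data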; also: 0% is about no effect
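Calcium-flux readout, 1 cycle/sec over 180 s following compound pin transfer, in inducible HEK293 Trex D2 cells (force-coupled); dopamine controls included. Positive calcium responses during this window marked compounds as potential agonists.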
D2 PAM-1: positively modulates the human D2 dopamine receptor allosterically | P14416 | HEK293 T-REx D2, calcium flux, EC20 dopamine potentiation | potentiation, % at 10 µM | actives 0.34% (n = 340,000);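 active = potentiation over 3 SD above the plate norm, cut at about 30% in these data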; also: 0% is about no effect
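Tetracycline-induced Hek293 Trex D2 cells, force-coupled to calcium, loaded with no-wash calcium dye. Compound added with 180 s kinetic read for agonism, then EC20 dopamine and a further 180 s read for potentiation.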
D2 ag-2: agonists of human D2 dopamine receptor (beta-arrestin); activation, % (no concentration beside the values); actives 0.084% (n = 360,000); P14416; DiscoveRx PathHunter D2 beta-arrestin, luminescence, 90 min; 100% = 57 uM dopamine signal; in the data active = activation above about 40%; inconclusive = between about 15% and that limit
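DiscoveRx PathHunter D2 beta-arrestin cells (2,100/well) attached overnight, then compound-stimulated 90 min at 37 C in HBSS/10 mM HEPES/0.1% Tween-20 buffer; beta-galactosidase complementation read by luminescence after 1 h at ambient temperature. Dopamine 57 uM final (EC100) as control.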
D2 PAM-2: human D2 receptor positive allosteric modulation; DiscoveRx D2 beta-arrestin cells, luminescence, 90 min; 100% = 57 uM dopamine signal; potentiation, % (concentration not given with the values); AID 624464; P14416; actives 0.23% (n = 360,000); in the data active = potentiation above about 50%; inconclusive = mostly about 30% to 49%
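PathHunter D2 cells, attached overnight at 37 deg C, received compound in DMSO plus dopamine at EC20 (50 nM final) for 90 min at 37 deg C. Beta-arrestin recruitment was read as luminescence after 1 h with detection reagent at ambient temperature.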
Active calls of the source: *; ? = inconclusive; . = not tested or not shown.

SMILES	D2 antag	D2 ag-1	D2 PAM-1	D2 ag-2	D2 PAM-2
COc1ccc(/C=N/NC(=O)COc2ccc3ccccc3c2)c(C(=O)O)c1OC	7	1	12	-7	-2
CCCC(=O)Nc1nc(C(=O)OCC)cs1	-14	0	6	-2	-4
CCc1ccc(S(=O)(=O)c2nnn3c2nc(NC2CCCC2)c2sccc23)cc1	.	0	-1	.	.
CCOC(=O)C1CCCN(C(=O)c2cc(-c3ccc(F)cc3)nc3ccccc23)C1 (stereo unspecified)	47*	0	5	-1	-2
Cc1cc(=O)oc2cc(OCC(=O)NCc3ccco3)ccc12	0	0	35*	2	2
COc1c(Br)cc(Br)cc1/C=N/NC(=O)c1ccncc1	93*	1	-20	2	-32
Cc1ccc(-c2nc3c4ccccc4n(Cc4cccc(Cl)c4)c(=O)n3n2)cc1	.	0	6	.	.
COc1ccc(OC)c(CN2CCN(CCCc3ccccc3)C(CCO)C2)c1 (stereo unspecified)	69*	1	-35	-2	-4
O=C(COc1ccccc1)Nc1nnc(SCc2cc(=O)n3cc(Cl)ccc3n2)s1	.	-1	-1	.	.
COc1ccc(-c2onc3ccc(Br)cc23)cc1	-1	1	4	?	100*
O=C(CN1C(=O)NC2(CCCCCC2)C1=O)N1CCN(c2ccc(F)cc2)CC1	-10	1	-2	-1	-7
Cc1ccc(NC(=O)Cn2ccsc2=N)cc1S(=O)(=O)N(C)C	36*	0	-24	-3	-15
O=C1CCCC/C1=C\Nc1ccc(O)cc1	5	-2	-2	9	10
COc1ccccc1-c1cc(C(=O)NCc2cccs2)no1	76*	1	-24	-2	-31
CC(NS(=O)(=O)c1ccc(OCC(=O)N2CCOCC2)cc1)c1ccccc1 (stereo unspecified)	31*	0	8	-1	10
COc1ccc(-n2nc([N+](=O)[O-])c(=NCc3ccc4c(c3)OCO4)n2O)cc1	-1	-1	-12	?	122*
Cc1c(Cl)cccc1NC(=S)NC1CCN(Cc2ccccc2)CC1	85*	1	-22	1	-38
Cc1cc(C)cc(N(CCC#N)C(=O)COC(=O)Cn2[nH]c(=O)c3ccccc3c2=O)c1	.	.	.	1	14
COc1ccc(C(=O)NNC(=O)C(=O)Nc2ccc(C)cc2)cc1	9	-3	.	-8	-8
COc1ccccc1-c1cc(C(=O)NC(C)c2ccccc2)no1 (stereo unspecified)	61*	1	-26	-1	-16
COC(=O)C1=C(C(=O)OC)SC(=C2C(=S)C(C)(C)N(C(=O)CC(C)C)c3ccccc32)S1	30*	0	9	0	-12
Brc1cccc(OCCCCN2CCCCC2)c1	88*	1	-37	-1	-13
CC(O)CNCCOc1ccccc1OCc1ccccc1 (stereo unspecified)	45*	-3	-34	-9	-9
CCCc1cnc2c(c1SCC(=O)Nc1ccccc1F)c(=O)n(C)c(=O)n2C	.	1	1	.	.
Cc1sc2nc(CSC(C)C(=O)NC3(C#N)CCCCC3)[nH]c(=O)c2c1C (stereo unspecified)	38*	0	-6	-7	-28
SMILES	D2 antag	D2 ag-1	D2 PAM-1	D2 ag-2	D2 PAM-2
CCc1cccc(CC)c1NC(=O)CCCSc1nc2ccccc2s1	30*	-1	-2	2	15
N#CCC(=N)N1CCN(c2cccc(Cl)c2)CC1	63*	1	-15	0	-22
O=C(CCCN1CC=C(n2c(=O)[nH]c3ccccc32)CC1)c1ccc(F)cc1	81*	1	-23	-3	-33
O=C(O)CCS(=O)(=O)c1ccccc1Cl	39*	1	16	-5	-10
CCOC(=O)c1cccc(NS(=O)(=O)c2ccc3[nH]c4c(c3c2)CCCC4)c1	.	.	-15	.	.
COc1cc(NC(=O)CCc2c(C)nn(-c3ccc4nncn4n3)c2C)cc(OC)c1OC	.	.	-5	.	.
Cc1[nH]c(C)c(S(=O)(=O)NCc2ccc(F)cc2)c1C(=O)N1CCCC1	-10	0	2	0	-10

Bioassay records deposited in PubChem by National Center for Advancing Translational Sciences (NCATS).
